Assay results published in PubChem BioAssay.
Calls of active or inactive are those of the source.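 The calls were made as follows, unless noted: active = visually confirmed hit in the image check and inhibition above 20%; inconclusive = visually confirmed hit but inhibition not above 20%; inactive = no visual hit in the image check.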

Experiments:
[1] = inhibitors of TNFa-induced NFkB p65 translocation, primary screen, imaging, HUVEC, MLSMR starter and 10KST1 sets (AID 438;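 active = inhibition above 20% together with a positive visual image hit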;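 also: compound added about 3h40 before a 20 min TNFalpha stimulation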;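 as to inhibition: signal is the nuclear over cytoplasmic p65 intensity ratio per well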); conditions: HUVEC TNFa-induced p65 nuclear translocation; cell count: measured here: nuclei count (cytotoxicity indicator), at 2.08 µM; inhibition: at 2 µM, stronger effect = higher value, 0% TNFa-plus-vehicle, 100% no-TNFa wells
[2] = inhibitors of mutant huntingtin aggregation, primary screen, imaging, exon1htt(103Q)mCFP cells, high-content imaging (AID 483;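 active = visual image review flags a hit and inhibition of aggregation exceeds 20%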;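 also: compound exposure lasted 3 days before fixation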;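 as to nuclei count: percent of the per-plate median nuclei count of sample wells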); conditions: exon1htt(103Q)mCFP cell line, aggregate imaging, at 2 µM; inhibition of aggregation: stronger effect = higher value; nuclei count: measured here: cell count, toxicity
[3] = inhibitors of E-selectin induction by TNFa, primary screen, imaging, HUVEC, immunofluorescence, MLSMR starter and 10KST1 sets (AID 487); conditions: HUVEC TNFalpha-induced E-selectin immunofluorescence imaging, at 2 µM; inhibition: stronger effect = higher value; nuclei count: measured here: cell number, toxicity;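 as to inhibition: signal is fraction of cell area covered by stained E-selectin grains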;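 as to nuclei count: 100% = median nuclei count of all wells on the same plate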
[4] = biological target: Voltage-gated potassium channel subunit beta-2 (Rattus norvegicus) (UniProt P62483); assay: KvBeta enzyme negative modulators, primary screen, biochemical, NADPH fluorescence (AID 622;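 active = fluorescence slope higher than the sample average by over 3 SD, cut at about -0.22 in these data, passing the limit was not always enough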;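 also: slope of raw intensity against log time taken from 70 to 1610 s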); conditions: recombinant KvBeta, 4-cyanobenzaldehyde reduction, at 10 µM, stronger effect = higher value
[5] = biological target: Voltage-gated potassium channel subunit beta-2 (Rattus norvegicus) (UniProt P62483); assay: KvBeta positive modulators, primary screen, biochemical, NADPH fluorescence (AID 623;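 active = NADPH fluorescence slope more negative than the mean of all samples by about 3 SD, 99.7% confidence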;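 also: fluorescence intensity change per second fitted from 20 to 320 s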); conditions: Recombinant KvBeta, NADPH fluorescence decrease slope, 10 min; at 10 µM; stronger effect = lower value
[6] = biological target: Alpha-2C adrenergic receptor (Homo sapiens) (UniProt P18825); assay: modulators of alpha2C/GIRK thallium flux, primary screen, cell-based, HEK293 alpha2C/GIRK1/2 (AID 624;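 active = fluorescence slope after compound addition differing from the mean of all screened samples at 99.7% confidence, in either direction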;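 also: slope of fluorescence ratio to pre-addition baseline per second over 15 to 24 s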); conditions: thallium flux BTC fluorescence, at 10 µM, actives lie on both sides
[7] = inhibitors of Sendai virus-induced IRF3 signaling, primary screen, TLR/RLR signaling modifier project, cell-based, Sendai virus stimulus, luciferase, 10K MLSCN set (AID 602276;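 active = inhibition at or above 50% at 10 µM; inactive = inhibition below 50%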;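 also: firefly luciferase from ISG56 promoter only with Renilla not read in this screen; 0% = Sendai virus plus DMSO and 100% = medium plus DMSO without virus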); conditions: HEK293 RL24 IRF3 luciferase reporter, at 10 µM, stronger effect = higher value
[8] = inhibitors of poly I:C-induced TLR3 signaling, primary screen, cell-based, poly I:C stimulus, luciferase, 10K MLSCN set (AID 602277;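 active = inhibition of the reporter signal at or above 50%; inactive = inhibition below 50%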); conditions: HEK293-TLR3 RL24 IRF3 luciferase reporter, at 10 µM, stronger effect = higher value

Alpha-2C adrenergic receptor (Homo sapiens), sequence (P18825 whole entry, looked up): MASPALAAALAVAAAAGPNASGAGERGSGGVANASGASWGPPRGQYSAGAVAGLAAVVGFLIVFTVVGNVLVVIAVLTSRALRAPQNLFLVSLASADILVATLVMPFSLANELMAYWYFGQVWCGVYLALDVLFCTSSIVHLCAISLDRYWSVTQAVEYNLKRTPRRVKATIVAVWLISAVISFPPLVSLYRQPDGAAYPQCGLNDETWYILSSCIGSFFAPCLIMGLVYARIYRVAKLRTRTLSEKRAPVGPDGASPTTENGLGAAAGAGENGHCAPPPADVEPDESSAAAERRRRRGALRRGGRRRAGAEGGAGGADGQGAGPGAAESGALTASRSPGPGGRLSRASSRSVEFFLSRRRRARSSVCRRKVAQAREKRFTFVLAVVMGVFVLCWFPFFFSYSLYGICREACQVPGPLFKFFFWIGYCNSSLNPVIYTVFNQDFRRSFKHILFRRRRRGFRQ
Voltage-gated potassium channel subunit beta-2 (Rattus norvegicus), sequence (P62483 whole entry, looked up): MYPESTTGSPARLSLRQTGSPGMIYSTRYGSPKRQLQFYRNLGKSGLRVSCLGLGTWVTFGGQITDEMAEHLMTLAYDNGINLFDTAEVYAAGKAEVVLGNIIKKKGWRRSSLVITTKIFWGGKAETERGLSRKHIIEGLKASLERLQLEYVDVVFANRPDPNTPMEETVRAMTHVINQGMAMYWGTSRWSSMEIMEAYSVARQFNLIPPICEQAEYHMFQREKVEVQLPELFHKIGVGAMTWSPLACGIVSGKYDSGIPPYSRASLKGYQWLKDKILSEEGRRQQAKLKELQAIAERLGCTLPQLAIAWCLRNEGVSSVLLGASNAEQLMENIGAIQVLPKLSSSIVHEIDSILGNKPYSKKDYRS

| SMILES | cell count [1] | inhibition [1] | inhibition of aggregation [2] | nuclei count [2] [%] | inhibition [3] | nuclei count [3] [%] | fluorescence slope [4] | NADPH fluorescence slope [5] | slope [6] | inhibition [7] | inhibition [8] |
| --- | --- | --- | --- | --- | --- | --- | --- | --- | --- | --- | --- |
| CCN(CC)S(=O)(=O)c1ccc(Br)c(OC)c1 | 374 | 4.5% (inactive) | -7.1% (inactive) | 100 | -15.1% (inactive) | 107 | -0.371 (inactive) | -5.2e-05 (inactive) | 0.00493 (inactive) | 18.3% (inactive) | 34.5% (inactive) |
| NC(=O)C(Cc1ccccc1)NS(=O)(=O)c1ccc(N2CCCC2=O)cc1 (stereo not drawn) | 570 | -8.7% (inactive) | 4.5% (inactive) | 100 | -5.1% (inactive) | 95.5 | -0.585 (inactive) | -4e-05 (inactive) | 0.00321 (inactive) | 8.09% (inactive) | -25% (inactive) |
| Cc1ccc(CCNC(=O)C2CCC(=O)N2C2CCCC2)cc1 (stereo not drawn) | 703 | -1.3% (inactive) | 6.9% (inactive) | 97.5 | 16.9% (inactive) | 97.7 | -0.493 (inactive) | -4.7e-05 (inactive) | 0.0072 (inactive) | 1.44% (inactive) | 10.9% (inactive) |
| CCN1CCN(c2nc3c(c(=O)[nH]c(=O)n3C)n2CCSc2nc3ccccc3s2)CC1 | 638 | -11.8% (inactive) | -2.9% (inactive) | 111 | -45.2% (inactive) | 113 | -0.431 (inactive) | -2.8e-05 (inactive) | 0.00469 (inactive) | 12.2% (inactive) | 23.6% (inactive) |
| Cc1ccc(C2=N/C(=C/N3CCOCC3)C(=O)O2)cc1 | 302 | 3.3% (inactive) | 14% (inactive) | 96.4 | 8.3% (inactive) | 98.9 | -0.512 (inactive) | -2.4e-05 (inactive) | 0.00711 (inactive) | -49.1% (inactive) | -197% (inactive) |
| CC(C)[C@H](NC(=O)OC(C)(C)C)c1nnc(SCC(=O)Nc2ccc(Br)cc2)o1 | 402 | -6.7% (inactive) | 6.5% (inactive) | 107 | -13.2% (inactive) | 130 | -0.457 (inactive) | 2.2e-05 (inactive) | 0.00396 (inactive) | 2.98% (inactive) | 28.3% (inactive) |
| Nc1ncnc2oc(-c3ccco3)c(-c3ccco3)c12 | 413 | -3.3% (inactive) | 15.7% (inactive) | 84.7 | -29.9% (inactive) | 111 | -0.49 (inactive) | -1.2e-05 (inactive) | 0.00377 (inactive) | -5.47% (inactive) | -31.5% (inactive) |
| COc1cccc(-n2c(SC3CCOC3=O)nc3ccccc3c2=O)c1 (stereo not drawn) | 387 | 2.4% (inactive) | -18% (inactive) | 101 | 7.5% (inactive) | 108 | -0.435 (inactive) | -5.4e-06 (inactive) | 0.00493 (inactive) | 2.92% (inactive) | 18.7% (inactive) |
| COc1cccc(Nc2cc(C)nc3ccccc23)c1 | 259 | 2.1% (inactive) | 11.8% (inactive) | 78.5 | -1% (inactive) | 105 | -0.412 (inactive) | -6.3e-06 (inactive) | 0.00478 (inactive) | -11.6% (inactive) | 99.5% (active) |
| Cn1c(SCCN2CCCCC2)nnc1-c1ccccc1Br | 493 | 4.4% (inactive) | 1.1% (inactive) | 70.5 | -13.3% (inactive) | 98.3 | -0.509 (inactive) | -3.5e-05 (inactive) | 0.00556 (inactive) | 13.4% (inactive) | 13.7% (inactive) |
| COc1cccc(NS(=O)(=O)c2ccc3[nH]cc(C(=O)NC4CC4)c(=O)c3c2)c1 | 305 | 4% (inactive) | -2.9% (inactive) | 113 | -42.4% (inactive) | 126 | -0.603 (inactive) | -7e-05 (inactive) | 0.00731 (inactive) | 13.8% (inactive) | 32.8% (inactive) |
| CCCCc1ccc(NC(=O)N[C@H](C(=O)O)C(C)C)cc1 | 388 | -19.8% (inactive) | -0.3% (inactive) | 89.1 | -26.2% (inactive) | 84.1 | -0.481 (inactive) | 1.8e-05 (inactive) | 0.00552 (inactive) | -0.498% (inactive) | -7.11% (inactive) |
| CCCc1nnc(NC(=O)NCCN2C(=O)C3C4C=CC(C4)C3C2=O)s1 (stereo not drawn) | 700 | -10.4% (inactive) | -8.7% (inactive) | 76 | -78.4% (inactive) | 125 | -0.602 (inactive) | 1.8e-06 (inactive) | 0.00718 (inactive) | -17.6% (inactive) | -19.1% (inactive) |
| Cc1ccc(-c2nc3cc(NC(=O)C(C)C)ccc3o2)cc1C | 709 | -5% (inactive) | -7.4% (inactive) | 99.3 | -160% (inactive) | 122 | -0.453 (inactive) | 2.2e-05 (inactive) | 0.00605 (inactive) | 19.2% (inactive) | 12.7% (inactive) |
| CCN(CC)c1ccc(NC(=O)CN2CCN(CC(=O)Nc3ccccc3F)CC2)cc1 | 348 | 3.1% (inactive) | 5.8% (inactive) | 104 | -45.9% (inactive) | 113 | -0.413 (inactive) | -3.8e-05 (inactive) | 0.00308 (inactive) | 12.9% (inactive) | 19.4% (inactive) |
| CC(C)OC(=O)c1cc(=O)[nH]c2ccccc12 | 267 | 14% (inactive) | 5.3% (inactive) | 94 | -4.6% (inactive) | 92.6 | -0.556 (inactive) | 3e-05 (inactive) | 0.00572 (inactive) | 12.2% (inactive) | 9.33% (inactive) |
| Cc1c(C#N)c2ccccc2n1CC(=O)N1CCc2ccccc2C1 | 583 | 6% (inactive) | 8.7% (inactive) | 95.3 | 11.5% (inactive) | 114 | -0.581 (inactive) | -4.4e-05 (inactive) | 0.00747 (inactive) | -9.66% (inactive) | 21.9% (inactive) |
| CCc1[nH]nc2c1C1(CCN(C(=O)OCc3ccccc3)CC1)C(C#N)=C(N)O2 | 823 | 0.6% (inactive) | 12.7% (inactive) | 114 | -28.9% (inactive) | 124 | -0.494 (inactive) | -4.5e-05 (inactive) | 0.00458 (inactive) | 17.6% (inactive) | 13.6% (inactive) |
| Cc1nnc(N2C(=O)C(O)=C(C(=O)c3ccco3)C2c2ccc(F)cc2)s1 (stereo not drawn) | 881 | 4.6% (inactive) | -4.4% (inactive) | 122 | 2.7% (inactive) | 123 | -0.601 (inactive) | -4.6e-05 (inactive) | 0.00826 (inactive) | 12.3% (inactive) | 19.7% (inactive) |
| Cc1cc2cc(CN(CCCN3CCOCC3)C(=O)NC3CCCCC3)c(=O)[nH]c2cc1C | 540 | -2.5% (inactive) | -7.3% (inactive) | 93.3 | 0.4% (inactive) | 105 | -0.484 (inactive) | 6.2e-07 (inactive) | 0.00496 (inactive) | 10.2% (inactive) | 34.8% (inactive) |
| Cc1cc(=O)n2nc(N3CCCC(C(=O)N4CCc5ccccc54)C3)sc2n1 (stereo not drawn) | 487 | -7.5% (inactive) | -1.6% (inactive) | 97 | -54.6% (inactive) | 103 | -0.324 (inactive) | -6.9e-05 (inactive) | 0.00401 (inactive) | 18.4% (inactive) | 37.1% (inactive) |
| CN(Cc1ccccc1)C(=O)CNC(=O)Cn1cnc2ccccc2c1=O | 773 | 1.1% (inactive) | -13.9% (inactive) | 95.7 | -18.9% (inactive) | 111 | -0.602 (inactive) | -2.5e-06 (inactive) | 0.00729 (inactive) | 4.6% (inactive) | 10.1% (inactive) |
| C=CCn1c(SCc2ccc(C#N)cc2)nnc1-c1cccc(Cl)c1 | 397 | -11.3% (inactive) | 10.7% (inactive) | 95.4 | -62.4% (inactive) | 187 | -0.421 (inactive) | -4.1e-05 (inactive) | 0.00297 (inactive) | 11.7% (inactive) | 35.5% (inactive) |
| CCOC(=O)C1=C(C)Nc2nnnn2C1c1c[nH]c2ccccc12 (stereo not drawn) | 498 | 0.6% (inactive) | 1.4% (inactive) | 47.3 | -59.7% (inactive) | 101 | -0.612 (inactive) | -1.2e-05 (inactive) | 0.00469 (inactive) | 7.12% (inactive) | 8.76% (inactive) |
| Cc1coc2cc3oc(=O)c4c(c3cc12)CCC4 | 714 | 6.7% (inactive) | -13.1% (inactive) | 59.7 | -48.2% (inactive) | 135 | -0.566 (inactive) | -1.8e-05 (inactive) | 0.00717 (inactive) | -1.57% (inactive) | -5.8% (inactive) |
| Cc1cc(C(=O)Nc2cccnc2)no1 | 543 | -10.1% (inactive) | -9.5% (inactive) | 116 | -133% (inactive) | 112 | -0.35 (inactive) | -5.2e-05 (inactive) | 0.0058 (inactive) | -17% (inactive) | -20.9% (inactive) |
| CCOC(=O)CSc1nnc(NC(=O)c2cccc(S(=O)(=O)N3CCCCC3)c2)s1 | 626 | -1.1% (inactive) | -6.5% (inactive) | 107 | 20.8% (inactive) | 102 | -0.37 (inactive) | -9.8e-06 (inactive) | 0.00424 (inactive) | 12.1% (inactive) | 26.3% (inactive) |
| COc1ccc(S(=O)(=O)N2CCCC(C(=O)NCc3ccccn3)C2)cc1 (stereo not drawn) | 291 | -2.2% (inactive) | 8.2% (inactive) | 72.3 | 1.9% (inactive) | 76.8 | -0.477 (inactive) | -2.4e-05 (inactive) | 0.00625 (inactive) | 12.7% (inactive) | 35.6% (inactive) |
